# Screens: PubChem, National Center for Advancing Translational Sciences (NCATS)
# Only some compounds are listed: those with a hit (about 21% of all), similar ones and a draw of the others.
# Shiga toxin inh: blocks Shiga toxin action in Vero cells; Vero cells, Shiga toxin protein synthesis inhibition reporter; inhibition, % at 38.7 µM; 290,000 compounds, 9.2% hits; AID 2315; in the data active = inhibition mostly above about 28%, no sharp cut-off; inactive = mostly below about 43%; note: 0% is about no effect
# Cycloheximide cs: counter-screen for Shiga toxin inhibitors: cycloheximide protein synthesis inhibition; max response, %; cell reporter, cycloheximide protein synthesis inhibition counterscreen; 300,000 compounds, 12% hits; AID 2314; in the data active = max response mostly above about 13%, no sharp cut-off; inactive = mostly below about 14%; note: read at 38.3 µM for the half of the compounds with a filed dose; 0% is about no effect
# HCV inhibitor: blocks hepatitis C virus; Huh7.5.1 HCVcc-Cre infection, luciferase reporter, 44 h; Potency, µM (top dose mostly 41.8 µM), inactives show at the top dose activity change, negative = inhibition, usual class: inhibitors; 340,000 compounds, 3.4% hits; note: potency is the fitted concentration of half-maximal effect; % is set by controls: 0 for no effect and ±100 for the full control effect
#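 1,000 cells/well; 4 h culture; + compound; + HCVcc-Cre (~0.5 moi); 44 h; luciferase substrate, RT 15 min; read 15 sec.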
# HCMV antiviral: human cytomegalovirus inhibition; activity change, negative = inhibition, % at 57.5 µM; 410,000 compounds, 4.5% hits; HFF cells, HCMV-luciferase reporter, 72 h; hits give low values; in the data active = activity change below about -60%; inconclusive = no clear call, values can overlap the other calls; inactive = above about -39%; note: % is set by controls: 0 for no effect and ±100 for the full control effect
#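 Luciferase read-out from HCMV-luciferase-infected HFFs (MOI 1 PFU/cell) 72 h post infection at 37C; compounds added after 16 h cell attachment; activity normalized between buffer-only basal and Salinomycin (10uM) inhibitor controls.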
# Pf growth 96h: P. falciparum growth inhibition at 96 hour, primary screen for plastid delayed-death inhibitors; 320,000 compounds, 6.9% hits; P. falciparum luciferase reporter growth, 96 h; AID 504834; Potency, µM (series often up to 28.7 µM), inactives show at the top dose activity change, negative = inhibition, most hits filed as inhibitors; note: potency is the fitted concentration of half-maximal effect; % is set by controls: 0 for no effect and ±100 for the full control effect
#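 Luminescence readout: decreased luciferase signal marks inhibited growth of reporter-expressing P. falciparum in infected red cells (2% hematocrit, 0.05% parasitemia final), exposed to compound two generations (96 h, 37 C, 5% CO2).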
# Pf growth 48h: P. falciparum growth inhibition at 48 hours (one generation); P. falciparum luciferase growth in erythrocytes, 48 h; Potency, µM (series often up to 28.7 µM), without a hit: at the top dose activity change, negative = inhibition, actives largely listed as inhibitors; 310,000 compounds, 5.9% hits; AID 504832; note: potency is the fitted concentration of half-maximal effect; % is set by controls: 0 for no effect and ±100 for the full control effect
#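 Erythrocytes infected with P. falciparum carrying an integrated firefly luciferase reporter (2% hematocrit, 0.1% parasitemia final) were exposed to compounds in RPMI 1640 with 0.5% Albumax at 37 C, 5% CO2. Growth inhibition was scored as reduced luminescence.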
# * hit, by the source's call; u = inconclusive; x = not tested or not shown; [ ] = remark or other dose. Unless noted, calls come from the whole dose curve; as a rule, active = well fitted inhibition curve with a large enough effect; inconclusive = small, poorly fitted or top-dose-only effect, or another doubt; inactive = no such curve, though single readings can be large or run the other way.
SMILES,Shiga toxin inh,Cycloheximide cs,HCV inhibitor,HCMV antiviral,Pf growth 96h,Pf growth 48h
COC(=O)CNC(=S)NC(=O)c1ccc(C(C)(C)C)cc1,77.6*,32.3*,4.3%,-6.2,u,27.6%
CCN(C(=O)CSc1nc2ccccc2[nH]1)C1CCS(=O)(=O)C1 (centres undefined),x,x,4.0%,-3.0,x,x
Cc1ccc(S(=O)(=O)N2CCN(S(=O)(=O)c3ccccc3)C2)cc1,-13.0,-1.0,x,2.3,-10.1%,x
CC(=NNc1nc2ccccc2s1)c1ncccn1,x,x,u,-97.3*,x,x
CCOc1cccc(N2C(=O)CC(N(CCc3ccc(OC)c(OC)c3)C(=O)CC)C2=O)c1 (centres undefined),12.1,0.7,16.7%,1.8,5.86µM*,0.0%
Cc1ccc(Cl)cc1N1CCN(C(=O)c2ccc3c(c2)N(Cc2ccc(F)cc2)CCS3)CC1,x,x,x,-36.4,x,x
CCC(c1ccccc1)c1nc(-c2ccccn2)no1 (centres undefined),46.2,3.8,7.0%,23.0,34.2%,17.4%
FC(F)(F)c1cc(-c2ccco2)nc(NCc2cccnc2)n1,-17.9,0.5,u,-13.1,u,11.7µM*
Cc1ccc(C)c(OC(C)C(=O)Nc2nccs2)c1 (centres undefined),36.7,23.6,9.4%,55.2,6.0%,-6.8%
COc1cccc(N(C(=O)c2sc(C)nc2C)C(C(=O)NCC2CCCO2)c2ccccc2)c1 (centres undefined),11.2,-8.1,-13.3%,-34.0,-1.0%,-16.2%
CN(C)C(Cc1ccc(Cl)cc1)C(=O)c1ccccc1 (centres undefined),50.4*,24.3*,3.7%,-18.9,u,4.0%
COc1ccc(C(=O)Nc2nnc([C@@H]3C[C@H](O)[C@@H](CO)O3)s2)cc1,x,x,x,10.2,x,x
NC(=O)c1ccsc1NC(=O)CSc1ccccc1F,175.1,36.1*,-6.1%,-0.2,9.28µM*,98.2%
CSc1ccc(C(=O)Nc2ccc(-c3nc4ccccc4s3)c(O)c2)cc1,x,x,x,0.4,x,x
COc1ccc(/C=C/c2nnc(NC(=O)c3ccco3)s2)cc1,40.7,8.9,-26.1%,105.5,-3.4%,3.7%
S=C(Nc1ccccc1Cl)N1CCCCCC1,7.3,6.3,1.6%,16.9,10.6%,8.8%
Cc1ccc(CSc2nnc3ccc(-c4ccncc4)nn23)cc1,23.9,-8.1,-17.3%,-60.2*,u,u
O=C(Nc1ccc2c(c1)CCC2)c1cnn2c1NC(c1ccco1)CC2C(F)(F)F (centres undefined),90.0*,51.8*,u,u,x,18.1%
COc1ccc(-c2ccc3c(c2)COCC(=O)N3CCN2CCOCC2)cc1,x,x,x,-16.5,x,x
O=C(OCC1OC(OC(=O)c2cc(O)c(O)c(OC(=O)c3cc(O)c(O)c(O)c3)c2)[C@@H](OC(=O)c2cc(O)c(O)c(OC(=O)c3cc(O)c(O)c(O)c3)c2)C(OC(=O)c2cc(O)c(O)c(OC(=O)c3cc(O)c(O)c(O)c3)c2)C1OC(=O)c1cc(O)c(O)c(OC(=O)c2cc(O)c(O)c(O)c2)c1)c1cc(O)c(O)c(OC(=O)c2cc(O)c(O)c(O)c2)c1 (some centres undefined),x,x,x,x,3.01µM*,3.38µM*
COCCCNC(=O)C[C@@H]1C[C@@]2(C(=O)OC)CCCCC=C2N(Cc2ccc(Cl)cc2Cl)C1=O,x,x,x,5.4,x,x
CNC(=O)C[C@H]1C(=O)N(CCc2ccccc2)C[C@@H]1C,x,x,x,-3.8,x,x
COCCNC(=O)C(=O)N/N=C/c1ccc(C(=O)OC)cc1,8.1,-0.6,22.6%,37.3,28.3%,15.9%
CC(=O)Nc1cccc(-n2cc3c(c2-c2ccccc2Cl)c(=O)n(C)c(=O)n3C)c1,x,x,x,11.7,x,x
Cn1c(-c2ccc(CN3CCCCC3)o2)nc2ccccc21,84.0*,25.6*,9.8%,192.0,289.7%,86.9%
SMILES,Shiga toxin inh,Cycloheximide cs,HCV inhibitor,HCMV antiviral,Pf growth 96h,Pf growth 48h
COc1ccc(CCN2C(=O)CC(Cc3ccc(C)cc3)C2=O)cc1OC (centres undefined),18.3,-3.4,-1.2%,-63.9*,u,-10.4%
Cc1occc1C(=O)Nc1cc(C(C)(C)C)on1,70.0*,29.3*,-21.8%,114.8,x,49.8%
CCOC(=O)C(NC(C)=O)C(=O)Nc1ccc(C)cc1C (centres undefined),17.6,-3.0,6.2%,-23.6,31.4%,3.0%
Cc1cc(C)c(NC(=S)NC(=O)c2ccc(-c3ccccc3)cc2)c(C)c1,-6.4,-6.2,3.0%,-84.0*,21.9%,-20.9%
CCN(CC(=O)Nc1cccc(C(C)=O)c1)S(=O)(=O)c1ccccc1,3.4,-1.7,3.8%,-34.3,9.28µM*,u
O=C(CCn1nnc(-c2cccs2)n1)NC1CCCCC1,-4.4,-4.1,12.4%,-39.7,51.1%,13.6%
Cc1cccc(NC(=O)CSc2nc3ccccc3nc2N2CCCCC2)c1,2.7,-3.6,1.1%,-84.0*,u,13.1µM*
Cc1cccc(NC(=O)CSc2nc3nc4c(cc3c(=O)n2-c2ccccc2)CCCC4)c1,-12.6,-2.3,u,-32.8,2.94µM*,5.22µM*
CNC(=O)c1cc(Nc2nnc(-c3ccc(O)cc3)c3ccccc23)ccc1OC,-11.8,-3.5,u,-31.0,22.8%,u
Cc1cc(=O)oc2cc(OC(C(=O)O)c3ccccc3)ccc12 (centres undefined),-11.3,2.0,16.4%,-26.5,12.9%,24.1%
Cc1noc(C)c1S(=O)(=O)NCCCN1CCN(Cc2ccccc2)CC1,-17.0,-3.8,-8.7%,x,4.65µM*,9.6%
CNS(=O)(=O)c1cccc(C(=O)OCC(=O)c2c(N)n(C)c(=O)n(C)c2=O)c1,5.7,-5.9,u,-13.8,u,u
CCc1cc(-c2[nH]ncc2-c2ccc3c(c2)OCO3)c(O)cc1O,-15.1,-4.6,u,-98.6*,u,u
COC(=O)c1ccccc1NC(=O)c1ccc2c(c1)CCN2S(C)(=O)=O,x,x,x,-15.5,x,x
CC(C)(C)c1cc(CCC(=O)Nc2ccncc2)cc(C(C)(C)C)c1O,x,x,u,-63.3*,x,x
CC(C)C(NS(=O)(=O)c1cccc(C(F)(F)F)c1)C(=O)NCc1cccs1 (centres undefined),x,x,-7.7%,-33.0,u,u
CC(=O)Nc1ccc(OCC(O)Cn2c(C(C)C)nc3ccccc32)cc1 (centres undefined),-7.3,-5.7,-7.3%,20.4,2.33µM*,-0.7%
O=C1NC(=O)/C(=C/c2ccc(O)cc2)S1,75.3*,36.0*,15.1%,2.7,334.5%,110.3%
COc1ccc(S(=O)(=O)N(CC(=O)NCc2ccco2)C2CCCCC2)cc1OC,-4.1,-1.3,20.2%,-16.7,-25.5%,u
Cn1ccnc1SCC(=O)c1ccc(Br)cc1,59.9*,38.4*,-8.8%,-18.8,6.5%,58.5%
O=S1(=O)N[C@@H](Cc2ccccc2)COc2cc(N3CCOCC3)ccc21,x,x,x,9.7,x,x
O=C(NCc1ccco1)c1ccc(S(=O)(=O)N2CCCCCC2)cc1,x,x,-13.0%,0.0,10.4µM*,8.28µM*
CN(C)c1ccc(C=Nc2ccccc2)cc1,52.5,5.2,2.1%,3.9,57.5%,7.7%
CCCOc1ccc(C(=O)NCC(c2cccs2)N(C)C)cc1 (centres undefined),56.9,20.3*,-15.5%,3.5,-13.4%,30.1%
CC(C)(C)c1ccc(C(=O)Oc2ccc3c(c2)OCC3=O)cc1,85.6*,53.9*,2.8%,-34.6,x,49.7%
COc1ccc(C)cc1NC(=O)CCCN1C(=O)C(c2ccccc2)Oc2cccnc21 (centres undefined),-1.6,0.8,u,-26.4,19.8%,u
CCNc1nc(NCc2ccccc2)nc(Oc2ccc(=O)[nH]n2)n1,3.1,0.3,1.0%,75.1,-19.9%,1.04µM*
